Laboratory results published in the supplement of paper PMC10849652.
The full data set covers some 7,900 targets. This sample favours those with a hit. About 0.6% of all pairs of compound and target were hits. Values without a mark were called inactive.

Assays:
Test in all cases: log2 fold change, soluble protein after heating vs DMSO (PISA); higher = thermal stabilisation; K562 cells, 10 uM, 30 min; active = over 0.2 and 3.5 SD of the protein, either way, in both replicates (recomputed)
[1] = compound: CC[C@@H]1C(=O)N(C)c2cnc(Nc3ccc(C(=O)NC4CCN(C)CC4)cc3OC)nc2N1C1CCCC1
Method in brief: (§1)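 Aliquots of K562 cells (2×10^6 cells/mL) treated with 10 μM compound for 30 min were heated for 3 min over 48°C-58°C. After pooling and extraction in PBS with 0.5% NP-40 at 4°C, soluble protein from a 21,000xg, 90 min spin was quantified by TMTpro 16plex LC-MS/MS with channel sums equalised. Thermal stability is expressed against control samples, from duplicates, as a log2 fold change.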

volasertib = compound: CC[C@@H]1C(=O)N(C)c2cnc(Nc3ccc(C(=O)N[C@H]4CC[C@H](N5CCN(CC6CC6)CC5)CC4)cc3OC)nc2N1C(C)C [volasertib]
Method in brief: as §1

[2] = compound: CC[C@H](C)N1C=C(C2=C(C=C(C=C21)C3=CN=C(C=C3)N4CCNCC4)C(=O)NCC5=C(C=C(NC5=O)C)C)C
Method in brief: as §1

epoxomicin = compound: CC[C@H](C)[C@@H](C(=O)N[C@@H]([C@@H](C)O)C(=O)N[C@@H](CC(C)C)C(=O)[C@]1(CO1)C)NC(=O)[C@H]([C@@H](C)CC)N(C)C(=O)C [epoxomicin]
Method in brief: as §1

[3] = compound: CCn1c(C(=O)N(C2CC2)C2CC2)cc2c3c(ncn3C)c(Nc3cc(C)n(C)n3)nc21
Method in brief: as §1

[4] = compound: CCn1cc(-c2ccnc3[nH]c(-c4cccc(CN(C)C)c4)cc23)c(-c2ccc(NC(=O)N(C)C)cc2)n1
Method in brief: as §1

[5] = compound: CN(C)CC(=O)Nc1ccc2[nH]c(=O)c3ccccc3c2c1
Method in brief: as §1

rosiglitazone = compound: CN(CCOC1=CC=C(C=C1)C[C@H]2C(=O)NC(=O)S2)C3=CC=CC=N3 (racemic) [rosiglitazone]
Method in brief: as §1

[6] = compound: CN1C2=C(C3=C1C(=O)N(N=C3)CC4=CC(=CC=C4)N)SC(=C2)S(=O)C
Method in brief: as §1

[7] = compound: CN1CCC(CNc2ccc3ncc(-c4cccc(OC(F)(F)F)c4)n3n2)CC1
Method in brief: as §1

saracatinib = compound: CN1CCN(CCOc2cc(OC3CCOCC3)c3c(Nc4c(Cl)ccc5c4OCO5)ncnc3c2)CC1 [saracatinib]
Method in brief: as §1

sotrastaurin = compound: CN1CCN(c2nc(C3=C(c4c[nH]c5ccccc45)C(=O)NC3=O)c3ccccc3n2)CC1 [sotrastaurin]
Method in brief: as §1

alvocidib = compound: CN1CC[C@H](c2c(O)cc(O)c3c(=O)cc(-c4ccccc4Cl)oc23)[C@H](O)C1 [alvocidib]
Method in brief: as §1

Tubastatin A = compound: CN1CCc2c(c3ccccc3n2Cc2ccc(C(=O)NO)cc2)C1 [Tubastatin A]
Method in brief: as §1

[8] = compound: CNC(=O)C1=CC=CC=C1NC2=NC(=NC=C2Cl)NC3=C(C=C(C=C3)N4CCOCC4)OC
Method in brief: as §1

defactinib = compound: CNC(=O)c1ccc(Nc2ncc(C(F)(F)F)c(NCc3nccnc3N(C)S(C)(=O)=O)n2)cc1 [defactinib]
Method in brief: as §1

rucaparib = compound: CNCc1ccc(-c2[nH]c3cc(F)cc4c3c2CCNC4=O)cc1 [rucaparib]
Method in brief: as §1

[9] = compound: CNc1nc(-c2ccc3c(N)n[nH]c3c2)cc(N2C[C@@H](C(=O)NC3CCCCC3)CC[C@H]2C)n1
Method in brief: as §1

encorafenib = compound: COC(=O)N[C@@H](C)CNc1nccc(-c2cn(C(C)C)nc2-c2cc(Cl)cc(NS(C)(=O)=O)c2F)n1 [encorafenib]
Method in brief: as §1

[10] = compound: COC(=O)[C@H](CCSC)NC(=O)C1=C(C=C(C=C1)NC[C@H](CS)N)C2=CC=CC=C2
Method in brief: as §1

Sequence of UniProt P08962 (P08962 whole entry, looked up): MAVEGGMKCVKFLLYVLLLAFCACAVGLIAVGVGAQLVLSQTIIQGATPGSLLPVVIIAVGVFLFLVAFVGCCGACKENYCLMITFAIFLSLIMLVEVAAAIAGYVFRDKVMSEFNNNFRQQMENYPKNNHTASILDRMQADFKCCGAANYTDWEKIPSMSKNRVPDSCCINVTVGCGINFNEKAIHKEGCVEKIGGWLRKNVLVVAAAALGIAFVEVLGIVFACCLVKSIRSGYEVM
Sequence of UniProt O75153 (O75153 whole entry, looked up): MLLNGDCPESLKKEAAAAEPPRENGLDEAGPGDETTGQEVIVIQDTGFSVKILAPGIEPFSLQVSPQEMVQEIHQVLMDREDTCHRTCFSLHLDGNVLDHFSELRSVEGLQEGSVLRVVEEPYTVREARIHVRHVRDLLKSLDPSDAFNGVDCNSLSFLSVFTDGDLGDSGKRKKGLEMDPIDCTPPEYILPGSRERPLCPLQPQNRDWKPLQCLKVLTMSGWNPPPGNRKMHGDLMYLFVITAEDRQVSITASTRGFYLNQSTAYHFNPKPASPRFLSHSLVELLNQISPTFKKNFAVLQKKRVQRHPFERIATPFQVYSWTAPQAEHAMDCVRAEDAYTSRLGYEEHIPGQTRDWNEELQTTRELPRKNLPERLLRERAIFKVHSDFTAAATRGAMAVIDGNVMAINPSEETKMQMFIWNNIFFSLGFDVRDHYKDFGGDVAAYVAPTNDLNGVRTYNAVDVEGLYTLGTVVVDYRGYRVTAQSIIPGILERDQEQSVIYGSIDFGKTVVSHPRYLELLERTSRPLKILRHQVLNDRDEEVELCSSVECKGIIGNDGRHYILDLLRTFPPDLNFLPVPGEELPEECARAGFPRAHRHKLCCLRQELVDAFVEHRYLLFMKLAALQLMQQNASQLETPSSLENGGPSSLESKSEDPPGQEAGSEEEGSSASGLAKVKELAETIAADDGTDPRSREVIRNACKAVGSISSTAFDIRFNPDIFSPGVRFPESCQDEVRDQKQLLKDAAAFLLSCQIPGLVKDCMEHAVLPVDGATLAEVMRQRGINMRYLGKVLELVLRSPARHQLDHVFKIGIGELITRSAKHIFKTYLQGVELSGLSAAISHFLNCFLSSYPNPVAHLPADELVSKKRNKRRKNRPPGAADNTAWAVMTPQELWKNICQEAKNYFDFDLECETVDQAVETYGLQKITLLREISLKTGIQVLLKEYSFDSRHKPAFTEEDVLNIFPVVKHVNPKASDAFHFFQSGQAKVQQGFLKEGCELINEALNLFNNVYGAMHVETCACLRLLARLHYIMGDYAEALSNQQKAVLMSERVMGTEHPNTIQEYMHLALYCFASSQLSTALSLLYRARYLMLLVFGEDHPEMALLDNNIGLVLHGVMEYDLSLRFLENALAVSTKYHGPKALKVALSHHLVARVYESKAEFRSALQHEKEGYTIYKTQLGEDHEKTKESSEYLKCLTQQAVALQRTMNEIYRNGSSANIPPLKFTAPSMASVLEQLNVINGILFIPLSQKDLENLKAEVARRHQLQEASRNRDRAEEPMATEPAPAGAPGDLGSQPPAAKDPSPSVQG
Sequence of UniProt Q9NPF2 (Q9NPF2 whole entry, looked up): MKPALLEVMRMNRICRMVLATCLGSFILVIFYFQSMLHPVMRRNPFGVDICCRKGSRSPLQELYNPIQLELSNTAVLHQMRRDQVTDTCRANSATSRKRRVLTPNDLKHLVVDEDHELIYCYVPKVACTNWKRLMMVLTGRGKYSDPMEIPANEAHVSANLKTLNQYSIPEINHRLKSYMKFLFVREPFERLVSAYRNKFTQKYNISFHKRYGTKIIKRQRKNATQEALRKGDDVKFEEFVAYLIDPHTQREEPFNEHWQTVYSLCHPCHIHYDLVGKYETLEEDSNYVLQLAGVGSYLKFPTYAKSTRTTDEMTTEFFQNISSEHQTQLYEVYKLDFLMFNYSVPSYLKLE
Sequence of UniProt P83916 (P83916 whole entry, looked up): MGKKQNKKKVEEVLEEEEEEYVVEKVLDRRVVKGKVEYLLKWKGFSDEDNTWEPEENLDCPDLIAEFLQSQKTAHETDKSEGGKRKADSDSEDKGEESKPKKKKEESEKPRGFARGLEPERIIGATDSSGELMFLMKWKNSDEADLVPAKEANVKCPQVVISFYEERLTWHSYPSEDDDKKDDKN
Sequence of UniProt Q15417 (Q15417 whole entry, looked up): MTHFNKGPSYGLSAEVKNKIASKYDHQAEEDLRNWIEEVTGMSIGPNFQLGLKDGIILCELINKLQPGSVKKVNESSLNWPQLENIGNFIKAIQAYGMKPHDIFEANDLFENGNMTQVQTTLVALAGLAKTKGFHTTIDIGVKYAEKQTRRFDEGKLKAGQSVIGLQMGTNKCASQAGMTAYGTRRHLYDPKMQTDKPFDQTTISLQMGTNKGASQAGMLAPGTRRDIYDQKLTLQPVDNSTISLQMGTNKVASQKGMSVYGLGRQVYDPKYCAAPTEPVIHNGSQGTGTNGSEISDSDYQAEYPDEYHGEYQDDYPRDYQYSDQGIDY
Sequence of UniProt P14635 (P14635 whole entry, looked up): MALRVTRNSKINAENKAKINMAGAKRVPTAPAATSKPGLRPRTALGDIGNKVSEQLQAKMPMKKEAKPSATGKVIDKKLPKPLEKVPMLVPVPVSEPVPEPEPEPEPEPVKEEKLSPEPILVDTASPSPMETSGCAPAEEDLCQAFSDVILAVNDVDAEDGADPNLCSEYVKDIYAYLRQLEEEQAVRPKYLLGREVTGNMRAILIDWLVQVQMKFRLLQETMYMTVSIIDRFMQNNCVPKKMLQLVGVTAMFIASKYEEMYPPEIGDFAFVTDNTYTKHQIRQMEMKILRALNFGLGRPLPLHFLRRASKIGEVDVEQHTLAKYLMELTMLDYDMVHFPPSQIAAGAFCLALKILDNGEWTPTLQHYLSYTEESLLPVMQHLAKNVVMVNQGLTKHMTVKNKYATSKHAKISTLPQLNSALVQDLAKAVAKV
Sequence of UniProt P60033 (P60033 whole entry, looked up): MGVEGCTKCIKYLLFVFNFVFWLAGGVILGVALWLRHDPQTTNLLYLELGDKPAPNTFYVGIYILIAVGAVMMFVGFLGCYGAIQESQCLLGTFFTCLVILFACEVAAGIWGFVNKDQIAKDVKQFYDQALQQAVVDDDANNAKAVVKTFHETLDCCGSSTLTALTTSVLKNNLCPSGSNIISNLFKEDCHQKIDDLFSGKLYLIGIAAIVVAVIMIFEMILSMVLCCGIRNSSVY
Sequence of UniProt P55060 (P55060 whole entry, looked up): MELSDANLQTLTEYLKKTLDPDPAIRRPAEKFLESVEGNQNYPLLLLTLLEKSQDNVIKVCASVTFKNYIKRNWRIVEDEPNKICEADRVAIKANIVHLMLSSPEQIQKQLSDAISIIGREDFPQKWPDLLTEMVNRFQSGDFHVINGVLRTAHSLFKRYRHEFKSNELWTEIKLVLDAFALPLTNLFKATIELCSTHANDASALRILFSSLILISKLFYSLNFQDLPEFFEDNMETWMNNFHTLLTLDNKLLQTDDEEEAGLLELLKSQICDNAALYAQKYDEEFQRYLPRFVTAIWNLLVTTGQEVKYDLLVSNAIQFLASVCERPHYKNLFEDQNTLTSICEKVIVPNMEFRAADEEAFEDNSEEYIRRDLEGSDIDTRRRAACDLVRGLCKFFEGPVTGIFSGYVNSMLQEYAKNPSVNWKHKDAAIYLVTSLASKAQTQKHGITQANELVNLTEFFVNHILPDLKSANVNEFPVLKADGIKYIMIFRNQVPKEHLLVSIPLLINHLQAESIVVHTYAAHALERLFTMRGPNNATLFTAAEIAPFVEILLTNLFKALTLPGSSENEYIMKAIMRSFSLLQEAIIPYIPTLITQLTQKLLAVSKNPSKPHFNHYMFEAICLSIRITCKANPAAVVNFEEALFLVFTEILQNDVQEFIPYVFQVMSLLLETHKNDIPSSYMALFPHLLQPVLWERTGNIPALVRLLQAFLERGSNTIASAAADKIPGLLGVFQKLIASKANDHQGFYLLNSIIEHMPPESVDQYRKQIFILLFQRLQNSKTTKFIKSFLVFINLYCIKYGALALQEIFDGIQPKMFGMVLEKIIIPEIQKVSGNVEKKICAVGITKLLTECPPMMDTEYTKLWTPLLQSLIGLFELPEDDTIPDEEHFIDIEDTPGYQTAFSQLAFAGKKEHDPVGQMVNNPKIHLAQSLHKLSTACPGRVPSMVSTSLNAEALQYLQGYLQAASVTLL
Sequence of UniProt P06493 (P06493 whole entry, looked up): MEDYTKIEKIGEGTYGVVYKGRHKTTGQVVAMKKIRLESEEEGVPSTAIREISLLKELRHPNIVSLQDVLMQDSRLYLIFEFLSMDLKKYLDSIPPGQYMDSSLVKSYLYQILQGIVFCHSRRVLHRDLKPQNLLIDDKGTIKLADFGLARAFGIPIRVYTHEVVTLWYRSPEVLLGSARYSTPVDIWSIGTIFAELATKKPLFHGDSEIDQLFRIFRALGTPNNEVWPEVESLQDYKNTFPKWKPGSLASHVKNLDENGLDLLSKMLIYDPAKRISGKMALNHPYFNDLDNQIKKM

Row | Target | log2 fold change [1] | log2 fold change (volasertib) | log2 fold change [2] | log2 fold change (epoxomicin) | log2 fold change [3] | log2 fold change [4] | log2 fold change [5] | log2 fold change (rosiglitazone) | log2 fold change [6] | log2 fold change [7] | log2 fold change (saracatinib) | log2 fold change (sotrastaurin) | log2 fold change (alvocidib) | log2 fold change (Tubastatin A) | log2 fold change [8] | log2 fold change (defactinib) | log2 fold change (rucaparib) | log2 fold change [9] | log2 fold change (encorafenib) | log2 fold change [10]
1 | CNN3 (UniProt Q15417) | -0.08 | -0.368 (active) | 0.072 | 0.066 | 0.005 | 0.008 | 0.106 | 0.058 | -0.018 | -0.055 | 0.063 | -0.122 | -0.017 | 0.02 | 0.036 | -0.13 | 0.048 | 0.008 | 0.009 | 0
2 | CD81 (UniProt P60033) | 0.393 (active) | 0.193 | -0.06 | 0.013 | 0.058 | -0.226 | 0.098 | 0.013 | -0.139 | 0.145 | 0.163 | 0.103 | 0 | -0.064 | -0.029 | -0.053 | -0.152 | 0.207 | 0.199 | 0
3 | CSE1L (UniProt P55060) | -0.209 (active) | -0.403 (active) | 0.047 | 0.03 | 0.002 | -0.068 | 0.008 | 0.047 | -0.095 | -0.181 | 0.032 | -0.076 | -0.069 | -0.033 | 0.016 | -0.092 | -0.059 | -0.057 | 0.022 | -0.013
4 | CD63 (UniProt P08962) | -0.013 | 0.048 | -0.013 | -0.019 | 0.017 | 0.06 | 0.01 | 0.04 | 0.012 | 0.018 | 0.021 | 0.017 | 0.01 | -0.005 | 0 | -0.006 | -0.018 | -0.01 | 0.049 | 0.015
5 | CHST11 (UniProt Q9NPF2) | -0.215 | -0.187 | -0.078 | 0.011 | 0.043 | -0.017 | -0.045 | -0.044 | – | 0.022 | – | -0.02 | -0.049 | 0.08 | 0.079 | -0.003 | 0.083 | – | 0.177 | -0.048
6 | CCNB1 (UniProt P14635) | 0.023 | 0.026 | -0.027 | 0.083 | -0.007 | -0.004 | 0.012 | 0.017 | -0.043 | -0.032 | -0.005 | 0.02 | -0.006 | -0.018 | -0.051 | -0.065 | -0.025 | -0.034 | -0.002 | 0.035
7 | CLUH (UniProt O75153) | 0.225 | 0.632 (active) | 0.015 | -0.028 | 0.047 | -0.113 | 0.094 | 0.134 | 0.019 | 0.387 (active) | -0.032 | -0.141 | -0.006 | 0.033 | -0.049 | -0.04 | 0.239 | 0.133 | -0.044 | -0.046
8 | CBX1 (UniProt P83916) | 0.001 | -0.119 | 0.103 | -0.022 | -0.007 | -0.037 | -0.013 | 0.009 | 0.028 | -0.014 | 0.073 | -0.037 | -0.026 | 0.035 | -0.018 | -0.143 | -0.01 | -0.02 | -0.043 | 0
9 | CDK1 (UniProt P06493) | -0.03 | -0.05 | 0.017 | 0.055 | -0.002 | 0 | 0.03 | 0.032 | 0.005 | -0.108 | 0.007 | -0.045 | -0.063 | 0.018 | -0.043 | -0.118 | 0.013 | 0.01 | -0.01 | 0.003
